Results published in the supplement of paper PMC9023506.
Structures can show the parent of a compound that is named as a salt.

System: Danio rerio larvae (5 dpf)
Experiment: optomotor response to red moving lines, difference vs DMSO (percentage points (treated minus DMSO)); higher = more of the behaviour than the DMSO vehicle control
Conditions: 10 µM; exposure time: 3 h pre-incubation + 3 h imaging
Description: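 5-dpf wild-type zebrafish larvae were imaged in 96-well plates. They were treated with 190 Tocris FDA-approved drugs at 10 µM (1 µl/ml DMSO) for 3 h before and 3 h during imaging at 28.5 °C, 48 larvae per drug. Automated image analysis gave % time moving and optomotor responses. Values are drug group mean minus DMSO vehicle mean (n=844), in percentage points, for 10 behaviours.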

SMILES	optomotor response to red moving lines
C[C@]12CCC(=O)C=C1CC[C@@H]1[C@@H]2[C@@H](O)C[C@@]2(C)[C@H]1CC[C@]2(O)C(=O)CO [Hydrocortisone]	13
C=CC(=O)N1CCC[C@@H](n2nc(-c3ccc(Oc4ccccc4)cc3)c3c(N)ncnc32)C1 [Ibrutinib]	-1.62
Nc1cc(N2CCCCC2)nc(N)[n+]1[O-] [Minoxidil]	-13.4
CCc1nc(N)nc(N)c1-c1ccc(Cl)cc1 [Pyrimethamine]	8.52
CN(C)CCC[C@@]1(c2ccc(F)cc2)OCc2cc(C#N)ccc21 [Escitalopram oxalate]	-7.88
O=C(c1ccc(OCCN2CCCCC2)cc1)c1c(-c2ccc(O)cc2)sc2cc(O)ccc12 [Raloxifene hydrochloride]	3.63
C[C@]12CC[C@@H]3c4ccc(O)cc4C[C@@H](CCCCCCCCC[S+]([O-])CCCC(F)(F)C(F)(F)F)[C@H]3[C@@H]1CC[C@@H]2O (stereo not given in full)	-3.73
O=C(O[C@@H]1C[C@@H]2C[C@H]3C[C@H](C1)N2CC3=O)c1c[nH]c2ccccc12 [Dolasetron mesylate]	-6.24
COc1ccccc1Oc1c(NS(=O)(=O)c2ccc(C(C)(C)C)cc2)nc(-c2ncccn2)nc1OCCO [Bosentan]	-14
CCOc1nc2cccc(C(=O)O)c2n1Cc1ccc(-c2ccccc2-c2nnn[nH]2)cc1 [Candesartan]	4.89
O=C(O)C[C@H](O)C[C@H](O)/C=C/c1c(C2CC2)nc2ccccc2c1-c1ccc(F)cc1 [Pitavastatin calcium]	3.56
CC(=O)Oc1ccccc1C(=O)O [Aspirin]	7.38
COc1cc2nccc(Oc3ccc(NC(=O)C4(C(=O)Nc5ccc(F)cc5)CC4)cc3)c2cc1OC	-13.9
COc1cc(Nc2c(C#N)cnc3cc(OCCCN4CCN(C)CC4)c(OC)cc23)c(Cl)cc1Cl [Bosutinib]	3.82
CC(C)c1ccc2oc3nc(N)c(C(=O)O)cc3c(=O)c2c1 [Amlexanox]	-3.59
Cn1nnc2c(C(N)=O)ncn2c1=O [Temozolomide]	2.24
CC(C)n1c(/C=C/C(O)CC(O)CC(=O)O)c(-c2ccc(F)cc2)c2ccccc21 (stereo not given) [Fluvastatin sodium]	-2.5
CC(C)(C#N)c1cc(Cn2cncn2)cc(C(C)(C)C#N)c1 [Anastrozole]	-3.51
CC(C)OC(=O)C(C)(C)Oc1ccc(C(=O)c2ccc(Cl)cc2)cc1 [Fenofibrate]	16.3
CC#C[C@]1(O)CC[C@H]2[C@@H]3CCC4=CC(=O)CCC4=C3[C@@H](c3ccc(N(C)C)cc3)C[C@@]21C [Mifepristone]	3.5

SMILES	optomotor response to red moving lines
C[C@H](Cc1cc2c(c(C(N)=O)c1)N(CCCO)CC2)NCCOc1ccccc1OCC(F)(F)F [Silodosin]	6.25
CN(CCOc1ccc(CC2SC(=O)NC2=O)cc1)c1ccccn1 (stereo not given) [Rosiglitazone]	-2.8
Cc1ccccc1C(=O)Nc1ccc(C(=O)N2CCCC(O)c3cc(Cl)ccc32)c(C)c1 (stereo not given) [Tolvaptan]	-7.01
Cc1cc(C2CCCCC2)n(O)c(=O)c1 [Ciclopirox]	-5.18
Nc1ncn([C@@H]2O[C@H](CO)[C@@H](O)[C@H]2O)c(=O)n1 [5-Azacytidine]	5.02
COc1cc2nc(N3CCN(C(=O)C4COc5ccccc5O4)CC3)nc(N)c2cc1OC (stereo not given) [Doxazosin mesylate]	-7.06
CCOC(=O)C1=C(C)NC(C)=C(C(=O)OC)C1c1cccc(Cl)c1Cl (stereo not given) [Felodipine]	4.89
CCC(C)(C)C(=O)O[C@H]1C[C@@H](C)C=C2C=C[C@H](C)[C@H](CC[C@@H]3C[C@@H](O)CC(=O)O3)[C@H]21 [Simvastatin]	-5.54
N#C[C@@H]1C[C@@H]2C[C@@H]2N1C(=O)[C@@H](N)C12CC3CC(CC(O)(C3)C1)C2 [Saxagliptin hydrochloride]	-1.45
CNC(=O)c1ccccc1Sc1ccc2c(/C=C/c3ccccn3)n[nH]c2c1 [Axitinib]	1.5
CCOc1nc2cccc(C(=O)O)c2n1Cc1ccc(-c2ccccc2-c2noc(=O)[nH]2)cc1 [Azilsartan]	-3.43
CS(=O)(=O)CCNCc1ccc(-c2ccc3ncnc(Nc4ccc(OCc5cccc(F)c5)c(Cl)c4)c3c2)o1 [Lapatinib]	0.000688
COc1ccccc1OCC(O)CN1CCN(CC(=O)Nc2c(C)cccc2C)CC1 (stereo not given) [Ranolazine dihydrochloride]	9.27
CNC(=O)c1cc(Oc2ccc(NC(=O)Nc3ccc(Cl)c(C(F)(F)F)c3)cc2)ccn1 [Sorafenib]	-10.7
CC(C)Nc1cccnc1N1CCN(C(=O)c2cc3cc(NS(C)(=O)=O)ccc3[nH]2)CC1 [Delavirdine mesylate]	-0.668
COCCc1ccc(OCC(O)CNC(C)C)cc1 (stereo not given) [Metoprolol tartrate]	-1.5
OC(CNCC(O)C1CCc2cc(F)ccc2O1)C1CCc2cc(F)ccc2O1 (stereo not given) [Nebivolol hydrochloride]	-16.2
C#CCN[C@@H]1CCc2ccccc21 [Rasagiline mesylate]	16.9
CN[C@H]1CC[C@@H](c2ccc(Cl)c(Cl)c2)c2ccccc21 [Sertraline hydrochloride]	21.6
O=C(O)CCCc1ccccc1 [Sodium 4-Phenylbutyrate]	3.33
